Positions count from the first letter of the chain named. In all, about 24,000 sequences were measured (“enrichment r”: median about 0.99, highest 2% from about 3.7 on). The sample holds the highest values, similar sequences and a random draw of the others, so the mix is not that of the screen.
T1: UNK ZnF1-3 (human, UniProt Q9C0B0 31-174)
T1 sequence: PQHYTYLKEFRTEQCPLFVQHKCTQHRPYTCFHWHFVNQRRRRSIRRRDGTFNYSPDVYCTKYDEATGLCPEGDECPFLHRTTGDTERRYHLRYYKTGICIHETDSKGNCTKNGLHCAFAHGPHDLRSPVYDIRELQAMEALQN

B1: chr3:35977374:35977375:+_ENSMUSG00000027710_ENSMUST00000011492|mus_hu|motif|central (ssRNA)
RNA: GGGAGUUCUACAGUCCGACGAUCCACAGGUAUCUUGGUGUUUUCAAAAUGGACUUCACAAGUGUUGGAGCCCCGAAUGCCGGAUUUAUCUUCGGGUUUCCCAUUAGUGACUCCACCAAAGUCUCUUUCUACUAUGAAUGCUGUCAACAGAGGAUUGAGCAUCA
B2: chr2:24917620:24917621:+_ENSMUSG00000006476_ENSMUST00000102931|mus_mus|motif|central (ssRNA)
RNA: GGGAGUUCUACAGUCCGACGAUCAGUAAUGCUGCUUCCCUUCAAAUUGUUUCAGGGGUGUAAAAAAAUUGCACUUAUUUCGGUGAACCCCAUGGAGGGGAUCCCCAAUGCUGCUGCCUCCAGGCGAGGCAUGACAGGUCAAUGCAACAGAGGAUUGAGCAUCA
B3: chr5:10264850:10264851:+_ENSG00000150753_ENST00000503026|hu_hu|FALSE|FALSE (ssRNA)
RNA: GGGAGUUCUACAGUCCGACGAUCUUCUCAAUGUCUUCAUUCUUCAGAUUCUCCAGGCUUACGAAUGUCAUCAAUCUUCAAAAUCAUUCUAACCAUUUGUGUUGCAAGAGAUAUCUGUUGCUUUUUGCCAAUCAAGGUUUCUAUCAACAGAGGAUUGAGCAUCA
B4: 85396044_85398007_762_3pUTR_ENSMUSG00000021549_ENSMUST00000109552|mouse|control|control (ssRNA)
RNA: GGGAGUUCUACAGUCCGACGAUCCACCAAUGUAGUAAUCACCACACAUAGCAAUAAUCCUAAAAUGAUUGACAACAUUUGUCUGACUAAGGAAUGAAAGUACAAAGGACCCCGGCCUCCGAUCACUCUCUCUUAUAAGAUAGCCAACAGAGGAUUGAGCAUCA
B5: chr6:13786029:13786030:-_ENSMUSG00000048216_ENSMUST00000115492|mus_mus|FALSE|FALSE (ssRNA)
RNA: GGGAGUUCUACAGUCCGACGAUCAAAAACUCUCCAAUAGCAGGCCACCAGGUAGGGACCCCACAAGGUUAGGAAGAGGAAAGUCAUUAUAUAAAACAUUCUGCUGAUUCUUUUCUCCAUUUUGAACUCAUCCAAGACCAAUAGCAACAGAGGAUUGAGCAUCA
B6: chr4:34514055:34514056:+_ENSMUSG00000028291_ENSMUST00000084299|mus_mus|motif|central (ssRNA)
RNA: GGGAGUUCUACAGUCCGACGAUCCUGGGGAGGAGGUGCAGCAAUAAACAUUUGUUAAAAAGACUGAUAGAAUAAAUAAAACGGCCAAAAAAUAAUAAAGAAAAUCAUAUAAACCCAUUCUGAAACCCCAAGAAAAGUCCUGAACAACAGAGGAUUGAGCAUCA
B7: chr2:166767530:166767531:+_ENSMUSG00000002718_ENSMUST00000002790|mus_mus|FALSE|FALSE (ssRNA)
RNA: GGGAGUUCUACAGUCCGACGAUCAAAUAUUUCUUGUAAUGCUAGUGCCCCAUACUUAAUGCAAUAUAAGUUAAUAAACACUAAGAAACUCUUGAUAAACUUGGUGGUCUUGGAGUUUUGCAGUCUCUGGAAUAGUAGAAUGAACAACAGAGGAUUGAGCAUCA
B8: chr12:75046761:75046762:+_ENSMUSG00000021109_ENSMUST00000021530|mus_mus|FALSE|FALSE (ssRNA)
RNA: GGGAGUUCUACAGUCCGACGAUCAUAUAGAAAAUAUAAAUAGACUGCUGAGCCACCAGUGUCCAAAAAUAACCAACAGAAACAAAAACCCAACAAACAACAACAACUGAACAAAAACAUUAACAAUCAAAAGGAAUGAGAUUACAACAGAGGAUUGAGCAUCA
B9: chr4:34514055:34514056:+_ENSMUSG00000028291_ENSMUST00000084299|mus_mus|FALSE|FALSE (ssRNA)
RNA: B6 RNA with G82U, G83A
B10: chr9:115598534:115598535:+_ENSG00000148158_ENST00000374232|hu_mus|motif|central (ssRNA)
RNA: GGGAGUUCUACAGUCCGACGAUCCAGCUUAUAGCCUCCGGUGACGUGCUUGACUGACUCACCCACUCUGCUCAGCAAUGCGGUCCCUUGCUUCUUGUAGGCAUUCAGGUCCUUAGCAGUGAGGAACACAUUGAAGUGUUCAUUCAACAGAGGAUUGAGCAUCA
B11: chr8:41682716:41682717:-_ENSMUSG00000039431_ENSMUST00000048898|mus_hu|motif|central (ssRNA)
RNA: GGGAGUUCUACAGUCCGACGAUCCACAUCGCUGAGCUGCCAGUAAUGAUUAGGGAGGCCCAUCCGCGUGUAUUCUUCACGGAGAUCGAUCAGCACCCAGCCUUGCUCUCUUUCUUCUUUAUCCAGCAUGGGGUUGAAUGAAAACAACAGAGGAUUGAGCAUCA
B12: 34871406_34871526_3634_3pUTR_ENSMUSG00000037503_ENSMUST00000047534|mouse|control|control (ssRNA)
RNA: GGGAGUUCUACAGUCCGACGAUCAUGGUGGUGGGUUUGCUUCUCCAGAGUCAAGGAGCUUACAGUUUCCAAUACUCCACAACUCUAAACUGCAAGCAGCAGCAGCCGAGGAAGGAAGGCCCCUAGCCUCAGGGACGGCAGCAGCAACAGAGGAUUGAGCAUCA
B13: chr12:86311719:86311720:-_ENSMUSG00000042350_ENSMUST00000043169|mus_hu|FALSE|FALSE (ssRNA)
RNA: GGGAGUUCUACAGUCCGACGAUCGACUGCCAAAGGACGCCCCAGGAUCCCGAGCCGGGGGUUGCAGCGCGACGAAGUUCCACCUCCGCUGUCCUGGGAAGGGGCGGCAGCACUCAGCAGAAGACGGGCUCCCCACUCUCCCACCAACAGAGGAUUGAGCAUCA
B14: chr2:104430758:104430759:+_ENSMUSG00000027176_ENSMUST00000028599|mus_mus|motif|central (ssRNA)
RNA: GGGAGUUCUACAGUCCGACGAUCGGGACUACAACGUACGCACCAGCCGGCAAAGGGAAGCUAGAAAAGGAAAAUUAAACGGAAGGCAAACCCCACCAAAACCAGGAACACUACCCCUGUCCCUCAGAGCCAAAGCCGCCGCCACAACAGAGGAUUGAGCAUCA
B15: chr7:23239867:23239868:+_ENSG00000136243_ENST00000258742|hu_hu|FALSE|FALSE (ssRNA)
RNA: GGGAGUUCUACAGUCCGACGAUCCCCAAAACCAGCAGGGCUUCCAGAAGAGGCAGCAGCAAAUCCAGAGUUUGUUUUAAAACUAAAGUUCUGAGCAUUAUCACUGCUGCUGUUAUUGACUGGAAAGCCUGGCGACAUAAAUGUCAACAGAGGAUUGAGCAUCA
B16: chr2:181041410:181041411:-_ENSMUSG00000027581_ENSMUST00000103045|mus_hu|FALSE|FALSE (ssRNA)
RNA: GGGAGUUCUACAGUCCGACGAUCAGCAUGAAGCUGGGGGCGGGGGUGGGGGAGGAGGAACAAAAGUUGCAUCUAGACAGAGGUGAACGAAACAAAACCAAAACCCGAACGUGUUCUGUCGCAGGAUGGGCGCCGCCCGUCCCGCAACAGAGGAUUGAGCAUCA
B17: chr15:100311029:100311030:-_ENSMUSG00000044636_ENSMUST00000061457|mus_mus|FALSE|FALSE (ssRNA)
RNA: GGGAGUUCUACAGUCCGACGAUCGCCUGGUCUACAUAGCAAGUCCCAGGCCAGCCAGGGCUGUUUAGCAACACACUGCCUAAAAAAAAAAAAAGAAAAAAGAAAAGAAAAGAAAAGAAAAGAAAAGAAAAGAAAAGAAAAGAACAACAGAGGAUUGAGCAUCA
B18: chr9:108469239:108469240:-_ENSMUSG00000070283_ENSMUST00000074208|mus_hu|FALSE|FALSE (ssRNA)
RNA: GGGAGUUCUACAGUCCGACGAUCGGGAAGCUCAACGGGCGGACAGCGCAGCGAGGGUCGCGCUCGGUACAAGCUACGUAGCGCGAGAGCGGUGGCCAUGGCUGACCAACGCGCGGCGAAGUCGUCACCGGCGCCGUUAGUCCCCAACAGAGGAUUGAGCAUCA
B19: 91351710_91351830_385_5pUTR_ENSMUSG00000055013_ENSMUST00000027521|mouse|control|control (ssRNA)
RNA: GGGAGUUCUACAGUCCGACGAUCAAGAAAAAGAAAAAGAAAAAGAAAAGAACGCUGAGGAUGAAGCAGUAGAGGGGCUCAGUUCAUAGCAGGGACCAGCGUCCCGGGUCAGCGGGCCGUCCGGGAAGACCGCGGCGCCAUGGACAACAGAGGAUUGAGCAUCA
B20: chr3:38349274:38349275:-_ENSMUSG00000044864_ENSMUST00000156038|mus_mus|FALSE|FALSE (ssRNA)
RNA: GGGAGUUCUACAGUCCGACGAUCAAAUGACCAAGUACAGCAAGCAGGCUGGCUACAGCACCCUGGUCAGCCUGGUCCUCGCCAGAAGCUGUUUUUGUUCUACUUUAAAUCAGUUAAUAAUAAAAACAAAACAAAAGGGAAAAACAACAGAGGAUUGAGCAUCA
B21: chr4:155540527:155540528:-_ENSMUSG00000041936_ENSMUST00000154494|mus_hu|FALSE|FALSE (ssRNA)
RNA: GGGAGUUCUACAGUCCGACGAUCGCCUGGACGGAAGGGAGGCCGGGCCAGCAGUCCCUCCGGCCAACACUCAGGCAAGAAAAUCAUAUCAAAAAGCAACAAGUUUACAAAAAUAGAAAAUAAUUACAGCGGGCGCGGGGCUCUCAACAGAGGAUUGAGCAUCA
B22: chr15:100311029:100311030:-_ENSMUSG00000044636_ENSMUST00000061457|mus_mus|motif|central (ssRNA)
RNA: B17 RNA with U80G, A81G
B23: chr18:64617603:64617604:-_ENSMUSG00000024588_ENSMUST00000025484|mus_mus|FALSE|FALSE (ssRNA)
RNA: GGGAGUUCUACAGUCCGACGAUCGCGGGAGGCACACUGGAAGCCAGUUUGGCCUACAUAGGGCAAGCGAGAAAUAAGAUAAAAUAAGAUAAAACACAGGCAAGAGAGAAAUCACAGUUUGUGCCCAGACAAACGUGGCUUCUGCAACAGAGGAUUGAGCAUCA
B24: chr4:140556289:140556290:+_ENSMUSG00000036622_ENSMUST00000037055|mus_mus|mus_mus_mus_hu_False|8_78 (ssRNA)
RNA: GGGAGUUCUACAGUCCGACGAUCGAUGGAGCUCACCAGGCCCCCUUUUGCCGUGCAGAACCCUGUCCGGGUCACCACUGCCAGGACGUGCGGUCCCACAUAGGCCCGGGCCUGCAAGAUGAGGGUCCCACAGAAGAGUGUGUGCAACAGAGGAUUGAGCAUCA

Target: T1, UNK ZnF1-3
Assay: nsRBNS (natural sequence RNA bind-n-seq); RBNS binding buffer (assumed for nsRBNS): 25 mM Tris pH 7.5, 150 mM KCl, 3 mM MgCl2, 0.01% Triton X-100, 500 ug/ml BSA, 20 U/ml SUPERase-In, 4 C; UNK is unkempt and MSI1 is Musashi-1; names of the RNAs are library labels; protein concentration not given here; high values mean tight binding

Binder | binding signal [enrichment R]
B1 | 0.637
B2 | 1.02
B3 | 0.579
B4 | 0.49
B5 | 1.71
B6 | 15.2
B7 | 1.05
B8 | 3.57
B9 | 8.55
B10 | 0.691
B11 | 1.07
B12 | 1.48
B13 | 1.33
B14 | 2.17
B15 | 0.668
B16 | 3.3
B17 | 4.34
B18 | 0.446
B19 | 4.11
B20 | 0.882
B21 | 4.13
B22 | 4.43
B23 | 3.43
B24 | 1.02

From publication PMC12136788
